# Test results as given in PubChem BioAssay (Tox21).
# Where “and” joins values, the source holds several entries; their conditions need not be identical. Equal values may be shown once. Values without a mark were called inactive. Calls of active or inactive are those of the source. Calls follow the shape of the dose curve; as a rule, active = well fitted curve in the direction sought with a large enough effect in the repeat runs; inconclusive = weak or mixed curves; inactive = flat fitted curve, though single readings scatter.
# Experiment: qHTS assay to test for compound auto fluorescence at 460 nm (blue) in HEK293 cells (AID 720678)
# Conditions: blue autofluorescence 405/460 nm; series mostly up to 91.3 µM; fluorescence, % of triamterene: at the top concentration
# Description: National Center for Advancing Translational Sciences [NCATS]
# NIH Chemical Genomics Center [NCGC]
# U.S. Environmental Protection Agency [EPA]
# National Institutes of Environmental Health Sciences [NIEHS]
# National Toxicology Program [NTP]
# U.S. Food and Drug Administration [FDA]
# Compound auto fluorescence often interferes with screening of the compound library against various biological targets and signaling pathways. Some of these compounds may have fluorophoric properties. Such properties may interfere with the assay outputs resulting in false positives and/or negatives. To decrease such complications and ensure the compound activities are relevant in terms of biological response, the Tox21 10K compound library was screened for auto fluorescence.
# From the fluorophores used as reporter signals in our screening assays, the auto fluorescence equivalencies of compounds against three fluorophores have been evaluated: Triamterene, Fluorescein and Rose Bengal sodium for blue, green and red fluorescence, respectively. The fluorescence intensities were measured using Excitation/Emission wavelengths at 405/460nm, 485/535nm and 540/590nm for blue, green and red labels, respectively. This assay includes the blue fluorescence data.
# Tox21 Assay Protocol Summary:
# 2,000 HEK293 cells in 5 uL of culture medium containing 10% dialyzed FBS per well were dispensed into black wall/clear bottom 1536-well plates using a Multidrop Combi Dispenser (Thermo Scientific). The assay plates were incubated for 4-5 hr at 37C to allow cell attachment to the well bottom, followed by the transfer of 23 nL compound or DMSO vehicle by a pintool work station (Kalypsys, San Diego, CA). After the assay plates were incubated overnight at 37C and 5% CO2, fluorescence intensities in the assay plates were measured by an Envision (PerkinElmer, Shelton, CT) plate reader using three labels for measuring blue, green and red fluorescence at […] 460, 535 and 590nm respectively.
# % is scaled to controls: 0 for no effect and ±100 for the full control effect; potency is read from the fitted curve at half-maximal effect; tags tell the direction and shape of the fitted curve or compound fluorescence and quenching.
Structure (SMILES),"fluorescence, % of triamterene",Potency
NC(=O)NS(=O)(=O)c1ccc(N)cc1,-0.0381% [at 46 µM],
CCCCCCCCCCCCCC[P+](CCCC)(CCCC)CCCC (tested in a mixture with another compound),-0.0664%,
CCCCCCCC/C=C/CCCCCCCC1=NCCN1CCO,0.173%,
CC1=C(/C=C/C(C)=C/C=C/C(C)=C/C=O)C(C)(C)CCC1,1.41%,
Cc1c(C)c2c(c(C)c1O)CCC(C)(COc1ccc(CC3SC(=O)NC3=O)cc1)O2 (stereo not given),,inactive
CCCCCCCCCCCCCCCCCC[N+](C)(C)Cc1ccccc1,-0.0773%,
Oc1ccc(Cl)cc1Sc1cc(Cl)ccc1O,,inactive
CCC1OCC(COc2ccc(Oc3ccccc3)cc2)O1 (stereo not given),0.0007%,
Nc1c2ccccc2nc2ccccc12,,11.2 µM [fluorescent] (active) and 31.6 µM [fluorescent] (active)
CSc1ccc(/C=C2/C(C)=C(CC(=O)O)c3cc(F)ccc32)cc1,-0.193% [at 46 µM],
CNCc1cc(F)ccc1Oc1ccc(Cl)c(Cl)c1,0.131%,
S=c1[nH]c2ccccc2s1,,inactive
CCCC(C)c1ccccc1O (stereo not given),0.1%,
O=Cc1cc(O)ccc1Br,0.214% [at 95.7 µM],
C[n+]1cc2c3c(ccc2c2ccc4cc5c(cc4c21)OCO5)OCO3,-0.0106% [at 46 µM],
CC1=NC(C)OC1C (stereo not given),1.9%,
COc1ccc(CN2CCN(C(c3ccc(F)cc3)c3ccc(F)cc3)CC2)c(OC)c1OC,-0.263% [at 46 µM],
CN(C)c1ccc(SC#N)cc1,-0.0258%,
CCC(Cl)C(Cl)C(Cl)CC(Cl)C(Cl)C(C)Cl (stereo not given),-0.0233%,
COc1cc(-c2nc(NC(=O)c3cc4cc(C)cc(C)c4n3CC(=O)O)sc2CCC2CCCCC2)c(OC)cc1Cl,-0.11%,

Structure (SMILES),"fluorescence, % of triamterene",Potency
CC1(C)CCC(C)(C)c2cc(C(=O)Nc3ccc(C(=O)O)cc3)ccc21,0.0674%,
O=C(O)c1cc(O)c2c(c1)C(=O)c1cccc(O)c1C2=O,-0.117% [at 95.7 µM],
CC(=O)OCC(C)OC(C)=O (stereo not given),-0.109%,
CCN(CC)CCNC(=O)c1c(C)[nH]c(/C=C2\C(=O)Nc3ccc(F)cc32)c1C,-0.158% [at 46 µM],
O=[N+]([O-])c1cc(Cl)c(Cl)c(Cl)c1Cl,-0.189%,
CCCN(CCC)C(=O)C(CCC(=O)OCCCN1CCN(CCOC(=O)Cc2c(C)n(C(=O)c3ccc(Cl)cc3)c3ccc(OC)cc23)CC1)NC(=O)c1ccccc1 (stereo not given),0.224% [at 46 µM],
O=C(OC[C@H]1O[C@@H](OC(=O)c2cc(O)c(O)c(OC(=O)c3cc(O)c(O)c(O)c3)c2)[C@H](OC(=O)c2cc(O)c(O)c(OC(=O)c3cc(O)c(O)c(O)c3)c2)[C@@H](OC(=O)c2cc(O)c(O)c(OC(=O)c3cc(O)c(O)c(O)c3)c2)[C@@H]1OC(=O)c1cc(O)c(O)c(OC(=O)c2cc(O)c(O)c(O)c2)c1)c1cc(O)c(O)c(OC(=O)c2cc(O)c(O)c(O)c2)c1,,inactive
C[C@H](CCC(=O)O)[C@H]1CC[C@H]2[C@@H]3CC[C@@H]4C[C@H](O)CC[C@]4(C)[C@H]3CC[C@]12C,,inactive
CC(C)(C)CC(C)(C)c1ccc(O)c(Cc2ccc(Cl)cc2Cl)c1,-0.0777% [at 46 µM],
CCc1cc(SCc2sc(-c3ccc(C(F)(F)F)cc3)nc2CN2CCN(c3ccc(OC)cc3)CC2)ccc1OCC(=O)O,0.0112%,
O=c1[nH]cnc2nc[nH]c12,0.0406% [at 46 µM],
CCCCCCCCCCCC(=O)NCCCN(C)C,-0.0016%,
O=C(c1ccc(F)cc1)C1CCN(CCn2c(=O)[nH]c3ccccc3c2=O)CC1,0.0341% [at 46 µM],
CCCCCCOC(=O)c1ccc(O)cc1,,inactive
CN(C)c1ccc(C2(c3ccc(N(C)C)cc3)OC(=O)c3cc(N(C)C)ccc32)cc1,0.0258%,
CC(C)=CCOc1ccc(/C=C/C(=O)c2ccc(OCC=C(C)C)cc2OCC(=O)O)cc1,0.834% [at 46 µM],
CCCCN(CCCC)C(=O)N(CCCC)CCCC,0.167%,
Cc1ccc(O)c(C(C)(C)C)c1,,inactive
Cc1cc2c(cc1C(F)(F)F)N(C(=O)Nc1ccc(Oc3cccnc3C)nc1)CC2,-0.0446%,
CC/C(=C(\c1ccc(O)cc1)c1ccc(OCCN(C)C)cc1)c1ccccc1,-0.474% [at 95.7 µM],
